Compound activity (PubChem BioAssay)
Sampled rows, rich in hits. Any-hit rate of the full collection: about 2.8%.
Wnt bcat act – activators of Wnt/beta-catenin signaling; 1.2% of 300,000 active; AID 743398; Wnt/beta-catenin reporter cell assay, activator, plate reader; activation, % at 9.35 µM; in the data active = activation above about 30%, passing the limit was not always enough; inconclusive = no clear call, values can overlap the other calls
esBAF inh – SWI/SNF esBAF complex inhibition. mouse ES cells, Bmi1-luciferase knock-in reporter, 24 h; 100% = twice the neutral-well signal. reporter increase, % at 12.5 µM. 2% of 350,000 active; in the data active = activation above about 40%; inconclusive = no clear call, values can overlap the other calls;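 also: a rise in the Bmi1 reporter signal indicates esBAF inhibition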
GAA850 FXN act – frataxin GAA850 promoter activation | HEK293 lucGAA850 FXN promoter luciferase reporter, 24 h; percent of 10 µM SAHA response | AID 540364 | activation, % at 6 µM | 0.56% of 360,000 active;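 active = activation above the average of all compounds screened plus 3 SD, cutoff fixed separately per campaign, cut at about 7.5% in these data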
MITF act – increases MITF-driven TRPM1 promoter luciferase signal; activation, % at 12.5 µM; SK-MEL-5 TRPM1-promoter luciferase, 24 h; % of positive control, neutral wells = 0; 0.75% of 300,000 active; AID 588334;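 active = mean activation of at least 80% with every replicate also reaching 80%; inconclusive = mean reaches 80% but some replicate falls short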
Large screens that a line does not name were inactive.

Cc1cc(C)cc(NC(=O)Nc2ccc3c(c2)CCC3)c1	none
Cc1cccc(C)c1OCc1cc(C(=O)N2CCN(c3ccc(F)cc3)CC2)no1	esBAF inh 44.8
CN(C)CCCNc1ncnc2scc(-c3ccccc3)c12	Wnt bcat act 40 (no result: esBAF inh)
Cc1nc(Nc2ccccc2)sc1-c1ccccc1	Wnt bcat act 44 (no result: esBAF inh)
CNc1ncc(C(=O)c2ccc(Cl)c(Cl)c2)s1	esBAF inh 77.1 (no result: Wnt bcat act, MITF act)
Cc1ccc(SCC(=O)Nc2ccc(N3CCN(C)CC3)c(F)c2)cc1	Wnt bcat act 40 (no result: MITF act)
O=C(c1ccccc1Cl)N1CCN(S(=O)(=O)c2cccs2)CC1	none
C[C@@H]1CN([C@@H](C)CO)C(=O)c2cc(C3=CCCC3)cnc2O[C@H]1CN(C)C(=O)c1ccc2c(c1)OCO2	none (no result: Wnt bcat act, GAA850 FXN act, MITF act)
N/C(=N\OC(=O)c1ccccc1Cl)c1ccncc1	none (no result: esBAF inh)
Cc1ccc(NC(=O)c2ccccc2)s1	none (no result: Wnt bcat act)
COc1ccc(OCc2cc(C(=O)N(C)CCC3CCOCC3)no2)c(Cl)c1	esBAF inh 58
Cc1cc(C)n(-c2ccc(C(=O)OCc3nnc(-c4ccccc4)o3)cc2)n1	esBAF inh 46 (no result: Wnt bcat act)
O=C(Nc1ccc(N2CCCC2)c(Cl)c1)c1ccc(Br)o1	esBAF inh 76 (no result: Wnt bcat act)
Fc1ccc(OCc2nnc(-c3ccccc3Br)o2)c(Cl)c1	esBAF inh 67, MITF act inconclusive
CN(C)c1cccc(C(=O)NNC(=O)CN2C(=O)C3CC=CCC3C2=O)c1 (centres undefined)	esBAF inh 42.5
CC(C)C[C@@H](CSc1ccccc1)N1CCN(CC(C)C)CCC1=O	Wnt bcat act 43.2, esBAF inh 49.5, MITF act 103.5
C[C@@H]1CN([C@H](C)CO)C(=O)Cc2cc(NC(=O)Nc3ccc4c(c3)OCO4)ccc2O[C@@H]1CN(C)S(=O)(=O)c1ccc(Cl)cc1	none (no result: Wnt bcat act, GAA850 FXN act, MITF act)
Cc1nc2cc3nc(C)sc3cc2s1	esBAF inh 49.6, MITF act inconclusive (no result: Wnt bcat act)
O=C(Nc1ccccc1Cl)c1ccc(-c2ccccn2)s1	esBAF inh 82, MITF act inconclusive
C[C@@H]1CN([C@H](C)CO)C(=O)c2cc(NC(=O)Cn3cnnn3)ccc2O[C@@H]1CN(C)Cc1ccc(Cl)c(Cl)c1	none (no result: Wnt bcat act, GAA850 FXN act, MITF act)
CCCn1ncc2c(Nc3ccc(C)c(C)c3)ncnc21	esBAF inh 67, MITF act 98
N/C(=N\OC(=O)Cc1ccccc1)c1cccc(Br)c1	none (no result: esBAF inh)
CO[C@@H]1CN(C)C(=O)c2ccc(NC(C)=O)cc2OC[C@H](C)N(C(=O)C2CCCCC2)C[C@@H]1C	none (no result: Wnt bcat act, GAA850 FXN act, MITF act)
C[C@@H]1CN([C@@H](C)CO)C(=O)c2cccc(NS(=O)(=O)c3ccc(Cl)cc3)c2O[C@H]1CN(C)Cc1ccncc1	none (no result: Wnt bcat act, GAA850 FXN act, MITF act)
CO[C@@H]1CN(C)C(=O)c2ccc(NC(=O)Nc3ccccc3F)cc2OC[C@H](C)N(C(C)=O)C[C@H]1C	none (no result: Wnt bcat act, GAA850 FXN act, MITF act)
O=c1cc(-c2ccccc2Cl)oc2c(Br)ccc(O)c12	esBAF inh 83
C[C@@H]1CCCCO[C@H](CN(C)C(=O)NC2CCCCC2)[C@H](C)CN([C@H](C)CO)C(=O)c2cc(NC(=O)c3ccccc3)ccc2O1	none (no result: Wnt bcat act, GAA850 FXN act, MITF act)
COc1cc(N2CCCC2)c(OC)cc1/C=C(/C#N)c1ccc(F)cc1	none
COc1ccc(CN(C(=O)c2cc3ccccc3oc2=O)C2CCS(=O)(=O)C2)cc1 (centres undefined)	none (no result: esBAF inh, MITF act)
O=S(=O)(c1ccc(OCc2nc3ccccc3s2)c(Cl)c1)N1CCOCC1	esBAF inh 86 (no result: Wnt bcat act)
COCC1CCCN(C(=O)c2cc(COc3ccc(C(C)=O)cc3)on2)C1 (centres undefined)	Wnt bcat act 36, esBAF inh 70
C[C@H](CO)N1C[C@H](C)[C@H](CN(C)C(=O)Cc2ccccc2)OCCCC[C@H](C)Oc2ccc(NS(=O)(=O)c3cn(C)cn3)cc2C1=O	none (no result: Wnt bcat act, GAA850 FXN act, MITF act)
Cc1ccc(N2CSC3=C(C#N)C(c4cccs4)CC(=O)N3C2)cc1 (centres undefined)	esBAF inh 54
O=c1[nH]c(N/N=C\c2ccc3c(c2)OCO3)nc2ccccc12	none
CN1c2ccc(C#Cc3ccccc3F)cc2[C@H]2[C@H](CCN2C(=O)c2cnccn2)[C@H]1CO	none (no result: Wnt bcat act, GAA850 FXN act, MITF act)
CCCCN(C(=O)CC1OC(=O)c2ccccc21)c1c(N)n(CCCC)c(=O)[nH]c1=O (centres undefined)	none
C=CCn1c(SCC(=O)Nc2ccc3c(c2)OCO3)nnc1-c1ccccc1	none
S=C(NCCc1ccc(Cl)cc1)NC1CCCCC1	esBAF inh 63, MITF act 89
COc1ccc(C(=O)COc2ccc(C)cc2NC(C)=O)cc1	Wnt bcat act 56 (no result: esBAF inh, MITF act)
Cc1ccc(S(=O)(=O)Cn2nnnc2C(C(C)C)N2CCSCC2)cc1 (centres undefined)	none
Cc1cc(C)n(-c2cc(C(C)(C)C)nc3c(-c4ccccc4)cnn23)n1	Wnt bcat act 55.9, MITF act 120.9 (no result: esBAF inh)
